Compound activity: PubChem, National Center for Advancing Translational Sciences (NCATS)
Shown are actives, neighbours in structure and some others; about 7.1% of the full set was active somewhere.
S2 tox – reduces viability in counter-screen for ATXN expression inhibitors | actives 0.49% (n = 400,000) | Potency, µM (titrated, usually from 56.7 µM), most hits filed as cytotoxic | S2 cells (HEK-293 line with an ATXN2-luciferase reporter) viability, CellTiter-Fluor protease fluorescence, 24 h; note: potency is the fitted concentration of half-maximal effect; nearly all actives have a fitted effect of over 40% in size
MCF10A rerep – induces DNA re-replication in MCF 10a normal breast cells; Potency, µM (titrated, usually from 46.1 µM), for inactives: top-dose activity, positive = re-replication, usual class: activators; MCF 10A DNA re-replication, Hoechst nuclear intensity, 48 h; actives 2.9% (n = 350,000); note: potency is the fitted concentration of half-maximal effect; % of control where 0% means no effect; nearly all actives have a fitted effect of over 50% in size
ATXN2 expr inh – reduces ATXN2 reporter expression in HEK-293 cells; HEK-293 ATXN2-luciferase reporter, luminescence, 24 h; Potency, µM (highest dose often 57 µM), for the others: at the top dose activity change, negative = inhibition, hits mostly inhibitors; actives 0.72% (n = 360,000); note: potency is the fitted concentration of half-maximal effect; % is set by controls: 0 for no effect and ±100 for the full control effect; nearly all actives have a fitted effect of over 55% in size
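ATXN2-luciferase reporter cells (luciferase flanked by upstream and downstream ATXN2 gene portions) were treated 24 h at 37 °C with compounds at up to 57 uM. SteadyGlo luminescence gave expression; GF-AFC fluorescence gave viability.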
SW480 rerep – DNA re-replication induction in SW480 cells; SW480 DNA re-replication, Hoechst DNA content imaging, 48 h; Potency, µM (doses to about 46.1 µM), for the others: top-dose re-replication activation, usual class: activators; actives 1.8% (n = 340,000); AID 624297; note: potency is the fitted concentration of half-maximal effect; % of control where 0% means no effect; nearly all actives have a fitted effect of over 55% in size
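DNA re-replication was detected as more nuclei of elevated Hoechst intensity after 48 hr exposure to compound (23 nL pinned per well of 250 cells).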
PINK1 modulator – PINK1 expression modulation | actives 0.2% (n = 410,000) | PINK1 immunofluorescence, high-content cytometry, 24 h | Potency, µM (doses to about 76.6 µM), without a hit: top-dose activation (PINK1 increase), usual class: activators; active = well fitted activation curve with a large enough effect; inconclusive = small, poorly fitted or top-dose-only effect; cell line not stated here; note: potency is the fitted concentration of half-maximal effect; % of control where 0% means no effect; nearly all actives have a fitted effect of over 65% in size
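Stable cell line, 250 cells/well, 12 h attachment; compounds pinned at 5 concentrations, 24 h; CCCP control. Fixed with nuclear dye, primary antibodies 12 h at 10 degrees C, secondary plus cell stain; laser-scanning cytometer read.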
IL-1B inflam inh – blocks inflammasome-driven IL-1 beta release. activity change, % at 57.5 µM. THP-1 LPS/ATP IL-1B secretion, AlphaLISA, 16 h; active compounds read low. actives 4.7% (n = 360,000). AID 743279; in the data active = activity change below about -50%; inconclusive = mostly about -30% to -49%; note: % is set by controls: 0 for no effect and ±100 for the full control effect
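THP-1 cells pretreated 1 hr with compounds (up to 57.5 uM final), then stimulated with LPS (250 ng/mL final) plus ATP (1.25 mM final); secreted IL-1B measured by AlphaLISA after 16 hr, decreased signal indicating inhibition.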
* marks the source's active call; other numbers are inactive results; i = inactive; ? = inconclusive; . = not tested or not shown; [ ] = dose if it differs, or a comment. Unless noted, calls come from the whole dose curve; as a rule, active = well fitted curve in the direction sought with a large enough effect; inconclusive = small, poorly fitted or top-dose-only effect, or another doubt; inactive = no such curve, though single readings can be large; an effect the other way counts as inactive or inconclusive.

SMILES	S2 tox	MCF10A rerep	ATXN2 expr inh	SW480 rerep	PINK1 modulator	IL-1B inflam inh
CCOC(=O)c1ccc(NC(=O)CSc2nc(C)cc(=O)[nH]2)cc1	i	-0.1%	-24.5%	-1.7%	-3.1%	35.5
CC(/C=N/NC(=O)c1ccc(Br)cc1)=C\c1ccccc1	i	-4.3%	-2.9%	-2.3%	.	-3.3
CC[C@H](C)[C@H]1CNC(=O)C(=O)N1CC1CCN(CCc2ccccc2)CC1	i	-68.7%	3.4%	-37.8%	1.3%	-2.9
Cc1ccc(C2c3c(-c4ccccc4O)n[nH]c3C(=O)N2Cc2ccncc2)cc1 (configuration not stated)	?	7.31µM*	-28.8%	18.4µM*	-4.1%	?
Cc1cccc(-n2c(C)cc(C(=O)C(=O)Nc3ccccc3F)c2C)c1C	i	.	35.4%	.	1.7%	.
C=C(C(=O)c1ccccc1)C(CC(=O)c1ccccc1)c1ccccc1 (configuration not stated)	?	9.2µM*	25.1µM*	18.4µM*	-2.2%	-95.0*
COc1cc(Cl)c(C)cc1NC(=O)c1ccccc1NC(=O)CN1CCN(c2ccccn2)CC1	i	?	.	7.9%	-2.0%	-66.3*
CC(=O)N1CCc2cc(CNC(=O)Cc3ccc(F)cc3)ccc21	.	.	.	.	1.3%	.
COc1cc(C(=O)NCCc2sc(-c3cccc(F)c3)nc2C)cc(OC)c1OC	i	.	-7.1%	.	3.2%	.
CCOC(=O)c1c(CN2CCN(C)CC2)n(C)c2cc(Br)c(OC)cc12	i	?	-24.0%	?	-1.3%[38.3 µM]	-19.2
COc1ccccc1/C=N/Nc1cc(C)nc(N2CCOCC2)n1	i	14.2%	.	?	1.0%	-13.7
NS(=O)(=O)c1ccc(N=Nc2c[nH]c(=O)c(O)c2)cc1	17.8µM*	?	3.8%	?	2.0%	-26.6
CN1CCN(S(=O)(=O)c2ccc(Nc3ccc(F)cc3)c([N+](=O)[O-])c2)CC1	i	?	-20.9%	29.1µM*	1.2%	20.0
COc1cc(NC(=O)COc2ccc(-n3ccnc3)cc2)cc(OC)c1	i	3.8%	.	6.6%	0.2%	-106.0*
COc1cc(OC)c(OC)cc1/C=C1\CCC/C(=C\c2cc(OC)c(OC)cc2OC)C1=O	?	16.4µM*	?	?	-3.7%	-56.3*
CCc1cccc(C)c1NC(=O)Nc1ccc2c(c1)OCO2	i	-2.0%	0.2%	-3.6%	-2.0%	-19.9
O=C(COc1ccc(Cl)cc1)Nc1ccc(C(=O)OCc2cc(=O)n3ccsc3n2)cc1	?	.	-17.1%	.	3.5%	.
C#CCOCCOCCOCCNc1nc(N2CCOCC2)nc(N2CCN(C(=O)CCCCCCCCCCNC(=O)Cn3cc(CCCCCN)nn3)CC2)n1	i	22.7%	-4.2%	-3.7%	-0.9%	-27.6
O=C1NC(Cc2c[nH]c3ccccc23)C(=O)N1Cc1cccc2ccccc12 (configuration not stated)	i	0.0%	-30.2%	-26.7%	-0.7%	-100.8*
CCN(CC)S(=O)(=O)c1ccc(N2CCN(S(=O)(=O)c3ccccc3)CC2)nc1	i	?	-20.7%	3.3%	2.4%	0.0
CCOC(=O)C(Cc1nc(OCc2ccccc2)cc(OCc2ccccc2)n1)=NO	?	20.6µM*	?	11.9%	-6.9%	-6.8
COc1ccc(OC)c(S(=O)(=O)NC2CC(=O)N(c3cccc(F)c3)C2)c1 (configuration not stated)	i	-13.1%	6.4%	6.51µM*	0.2%	0.0
CCOC(=O)c1c(NC(=O)CCl)sc(CN(C)C)c1-c1ccccc1	.	?	?	?	-1.9%	-98.0*
CN1CCN(C(=O)/C(=C/c2ccccc2)c2ccccc2)CC1	i	0.6%	-7.0%	-0.8%	3.4%[38.3 µM]	-14.3
CCOC(=O)C1=C(C)N=c2s/c(=C\c3ccc(O)c([N+](=O)[O-])c3)c(=O)n2C1c1ccccc1OC (configuration not stated)	?	?	?	17.1%	?	61.1
SMILES	S2 tox	MCF10A rerep	ATXN2 expr inh	SW480 rerep	PINK1 modulator	IL-1B inflam inh
CC(=O)N1CCN(S(=O)(=O)c2ccc3c(c2)CCC(=O)N3)CC1	i	-2.6%	9.6%	-19.3%	-0.8%	8.2
Cc1cc(C)cc(NC(=O)Nc2ccccc2N2CCCCC2)c1	.	5.4%	-5.0%	-13.9%	1.2%	-74.0*
COc1cc(=O)n2c(c1C(=O)NC(C)c1ccco1)CCN(C(=O)c1ccnc(Cl)c1)CC2 (configuration not stated)	i	.	.	.	1.0%	.
CC(C)(C)c1csc(NC(=O)Cc2cccs2)n1	i	-1.4%	1.0%	7.9%	5.9%	-0.6
Cc1c(O)ccc2c(CC(=O)N[C@@H](Cc3ccccc3)C(=O)O)cc(=O)oc12	.	23.1µM*	.	?	2.9%	-6.6
Cc1cc(-c2ccc(C)c(S(=O)(=O)NC3CCCCC3)c2)on1	.	.	.	.	-0.2%	.
CCCNC(=O)Cn1nc(-c2ccc(C)c(C)c2)c2cnc3ccc(OC)cc3c21	i	.	-14.9%	.	17.1%	.
O=C1N=C(N2CCOCC2)S/C1=C\c1cccnc1	?	-0.3%	-13.4%	-6.8%	0.5%	-3.5
COc1ccc(C(=O)C(=O)c2ccc(OCCO)cc2)cc1	i	-4.3%	15.0%	-9.8%	1.0%	22.8
Cn1c(-c2ccccc2)c(C(=O)CCl)c2ccccc21	7.52µM*	?	?	?	-1.3%	-117.7*
COc1ccc(-c2sc3ccc(N4CCOCC4)cc3c2C#CCO)cc1	?	11.6µM*	28.2µM*	?	1.6%	-0.1
Cn1c(N)c(Br)c(-c2ccc(F)cc2)c(C#N)c1=O	i	-2.9%	-3.2%	-13.2%	0.3%	25.9
O=c1oc(Cl)c(Cl)c2ccccc12	i	0.2%	5.8%	-4.7%	-0.8%	-70.5*
O=C(NN=Cc1ccc2c(c1)OCO2)NN=Cc1ccc2c(c1)OCO2	i	?	26.5%	18.9%	-0.1%	-89.5*
CCOC(=O)c1ccc2nc(NC(=O)c3ccco3)sc2c1	i	20.6µM*	35.5%	?	0.2%	-3.6
Cc1ccc(NC(=O)c2ccc(CNS(=O)(=O)c3ccc4c(c3)C(C)(C)C(=O)N4C)cc2)cc1F	.	.	.	.	-0.6%	.
O=C(NCc1ccccc1)C(c1cccnc1)N(Cc1ccco1)C(=O)c1ccccn1 (configuration not stated)	i	-1.6%	-20.6%	-4.2%	-0.2%	-0.6
CC(C)=CCC/C(C)=C/CC/C(C)=C/C(=O)OCC(=O)[C@@]1(O)CC[C@H]2[C@@H]3CCC4=CC(=O)C=C[C@]4(C)[C@H]3[C@@H](O)C[C@@]21C	i	.	-9.8%	.	.	.
C=C1CCC[C@]2(C)C[C@H]3OC(=O)C(CNCCN(CC)CC)[C@H]3CC12 (some centres not stated)	i	3.5%	-2.1%	?	7.3%	-96.5*
Cc1cc(=O)n2c(sc3ccccc32)c1C#N	i	?	-9.7%	23.1µM*	-1.3%	-6.3
O=C(N/N=C/c1sc2ccccc2c1O)c1cccc2ccccc12	.	?	?	?	0.5%	96.0
